Measurements published in the supplement of paper PMC8728848.
The entries come from a sample that favours the strongest signals as a whole.

Assays:
Assay in all cases: glycan array binding signal (z-score within array); higher = stronger binding
Details in all cases: glycan notation: IUPAC condensed, linker removed
[1] = biological target: Fuc(a1-2)Gal(b1-3)GalNAc(b1-3)Gal(a1-4)Gal(b1-4)Glc
Procedure, shortened: (§1)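 The binding signal is a Z-score computed within each array and averaged over linkers. Arrays of the same protein sequence at different concentrations or buffers were also averaged together. Data originate from 3228 arrays in the Consortium for Functional Glycomics database, kept only where the protein sequence was available.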

[2] = biological target: Fuc(a1-2)Gal(b1-3)GlcNAc(b1-3)[Neu5Ac(a2-6)Gal(b1-4)GlcNAc(b1-6)]Gal(b1-4)Glc
Procedure, shortened: as §1

[3] = biological target: Fuc(a1-2)Gal(b1-4)[Fuc(a1-3)]GlcNAc(b1-2)Man(a1-3)[Fuc(a1-2)Gal(b1-4)[Fuc(a1-3)]GlcNAc(b1-2)Man(a1-6)]Man(b1-4)GlcNAc(b1-4)GlcNAc
Procedure, shortened: as §1

[4] = biological target: Fuc(a1-2)[Gal(a1-3)]Gal(b1-4)Glc
Procedure, shortened: as §1

[5] = biological target: Fuc(a1-2)[GalNAc(a1-3)]Gal(b1-3)GalNAc(a1-3)[Fuc(a1-2)]Gal(b1-4)GlcNAc
Procedure, shortened: as §1

[6] = biological target: Fuc(a1-2)[GalNAc(a1-3)]Gal(b1-3)GlcNAc
Procedure, shortened: as §1

[7] = biological target: Fuc(a1-3)[Gal(b1-4)]Glc6S
Procedure, shortened: as §1

[8] = biological target: Gal(b1-3)Gal(b1-4)GlcNAc(b1-2)Man(a1-3)[Gal(b1-3)Gal(b1-4)GlcNAc(b1-2)Man(a1-6)]Man(b1-4)GlcNAc(b1-4)GlcNAc
Procedure, shortened: as §1

[9] = biological target: Gal(b1-3)[Fuc(a1-4)]GlcNAc
Procedure, shortened: as §1

[10] = biological target: Gal(b1-3)[Neu5Ac(a2-6)]GalNAc
Procedure, shortened: as §1

Gal(b1-4)GlcNAc = biological target: Gal(b1-4)GlcNAc
Procedure, shortened: as §1

[11] = biological target: Gal(b1-4)GlcNAc(b1-2)Man(a1-3)Man(b1-4)GlcNAc(b1-4)GlcNAc
Procedure, shortened: as §1

[12] = biological target: Gal(b1-4)GlcNAc(b1-2)Man(a1-3)[GlcNAc(b1-2)Man(a1-6)]Man(b1-4)GlcNAc(b1-4)GlcNAc
Procedure, shortened: as §1

[13] = biological target: Gal(b1-4)GlcNAc(b1-2)[Gal(b1-4)GlcNAc(b1-4)]Man(a1-3)[GlcNAc(b1-4)][Gal(b1-4)GlcNAc(b1-2)Man(a1-6)]Man(b1-4)GlcNAc(b1-4)GlcNAc
Procedure, shortened: as §1

[14] = biological target: Gal(b1-4)GlcNAc(b1-2)[Gal(b1-4)GlcNAc(b1-4)]Man(a1-3)[GlcNAc(b1-4)][Gal(b1-4)GlcNAc(b1-2)[Gal(b1-4)GlcNAc(b1-6)]Man(a1-6)]Man(b1-4)GlcNAc(b1-4)GlcNAc
Procedure, shortened: as §1

[15] = biological target: Gal(b1-4)GlcNAc(b1-2)[Gal(b1-4)GlcNAc(b1-6)]Man(a1-6)[GlcNAc(b1-4)][Gal(b1-4)GlcNAc(b1-2)Man(a1-3)]Man(b1-4)GlcNAc(b1-4)GlcNAc
Procedure, shortened: as §1

[16] = biological target: Gal(b1-4)GlcNAc(b1-3)GalNAc
Procedure, shortened: as §1

[17] = biological target: Gal(b1-4)GlcNAc(b1-3)[Gal(b1-4)GlcNAc(b1-6)]Gal(b1-4)GlcNAc
Procedure, shortened: as §1

[18] = biological target: Gal(b1-4)GlcNAc(b1-3)[Gal(b1-4)GlcNAc(b1-6)]GalNAc
Procedure, shortened: as §1

[19] = biological target: GalNAc(a1-3)GalNAc(b1-3)Gal(a1-4)Gal(b1-4)Glc
Procedure, shortened: as §1

[20] = biological target: GlcNAc(b1-2)Man(a1-3)[GlcNAc(b1-4)][GlcNAc(b1-2)Man(a1-6)]Man(b1-4)GlcNAc(b1-4)GlcNAc
Procedure, shortened: as §1

[21] = biological target: GlcNAc(b1-3)[GlcNAc(b1-6)]GlcNAc(b1-4)GlcNAc
Procedure, shortened: as §1

[22] = biological target: GlcNAc(b1-4)[GlcNAc(b1-6)]GalNAc
Procedure, shortened: as §1

[23] = biological target: GlcNAc6S(b1-3)Gal(b1-4)GlcNAc
Procedure, shortened: as §1

[24] = biological target: Man(a1-2)Man(a1-2)Man(a1-6)[Man(a1-3)]Man
Procedure, shortened: as §1

[25] = biological target: Man(a1-2)Man(a1-3)[Man(a1-2)Man(a1-6)]Man
Procedure, shortened: as §1

[26] = biological target: Man(a1-2)Man(a1-3)[Man(a1-2)Man(a1-6)]Man(a1-6)[Man(a1-2)Man(a1-2)Man(a1-3)]Man
Procedure, shortened: as §1

[27] = biological target: Man(a1-2)Man(a1-3)[Man(a1-2)Man(a1-6)]Man(a1-6)[Man(a1-2)Man(a1-2)Man(a1-3)]Man(b1-4)GlcNAc(b1-4)GlcNAc
Procedure, shortened: as §1

[28] = biological target: Man(a1-2)Man(a1-6)[Man(a1-3)]Man(a1-6)[Man(a1-2)Man(a1-2)Man(a1-3)]Man
Procedure, shortened: as §1

[29] = biological target: Man(a1-2)Man(a1-6)[Man(a1-3)]Man(a1-6)[Man(a1-2)Man(a1-2)Man(a1-3)]Man(b1-4)GlcNAc(b1-4)GlcNAc
Procedure, shortened: as §1

Man(a1-3)[Man(a1-6)]Man = biological target: Man(a1-3)[Man(a1-6)]Man
Procedure, shortened: as §1

[30] = biological target: Man(a1-3)[Man(a1-6)]Man(a1-6)[Man(a1-2)Man(a1-3)]Man(b1-4)GlcNAc(b1-4)GlcNAc
Procedure, shortened: as §1

[31] = biological target: Man(a1-3)[Man(a1-6)]Man(a1-6)[Man(a1-3)]Man
Procedure, shortened: as §1

Neu5Ac(a2-3)Gal = biological target: Neu5Ac(a2-3)Gal
Procedure, shortened: as §1

[32] = biological target: Neu5Ac(a2-3)Gal(b1-3)GalNAc(b1-4)[Neu5Ac(a2-8)Neu5Ac(a2-3)]Gal(b1-4)Glc
Procedure, shortened: as §1

[33] = biological target: Neu5Ac(a2-3)Gal(b1-4)GlcNAc
Procedure, shortened: as §1

[34] = biological target: Neu5Ac(a2-3)Gal(b1-4)GlcNAc(b1-2)Man(a1-3)[GlcNAc(b1-2)Man(b1-4)GlcNAc(b1-2)Man(a1-6)]Man(b1-4)GlcNAc(b1-4)GlcNAc
Procedure, shortened: as §1

[35] = biological target: Neu5Ac(a2-3)Gal(b1-4)GlcNAc(b1-3)Gal(b1-4)GlcNAc(b1-3)Gal(b1-4)GlcNAc
Procedure, shortened: as §1

[36] = biological target: Neu5Ac(a2-6)GlcNAc(b1-4)GlcNAc(b1-4)GlcNAc
Procedure, shortened: as §1

[37] = biological target: Neu5Ac9Ac(a2-3)Gal(b1-4)GlcNAc
Procedure, shortened: as §1

[38] = biological target: Neu5Ac9Ac(a2-6)Gal(b1-4)GlcNAc
Procedure, shortened: as §1

B1: ConA (Canavalia ensiformis), P02866 (protein)
chain: MAISKKSSLFLPIFTFITMFLMVVNKVSSSTHETNALHFMFNQFSKDQKDLILQGDATTGTDGNLELTRVSSNGSPQGSSVGRALFYAPVHIWESSAVVASFEATFTFLIKSPDSHPADGIAFFISNIDSSIPSGSTGRLLGLFPDANVIRNSTTIDFNAAYNADTIVAVELDTYPNTDIGDPSYPHIGIDIKSVRSKKTAKWNMQNGKVGTAHIIYNSVDKRLSAVVSYPNADSATVSYDVDLDNVLPEWVRVGLSASTGLYKETNTILSWSFTSKLKSNEIPDIATVV
glycan array binding signal (z-score) [1]: -0.286 | glycan array binding signal (z-score) [2]: -0.189 | glycan array binding signal (z-score) [3]: -0.056 | glycan array binding signal (z-score) [4]: -0.278 | glycan array binding signal (z-score) [5]: -0.245 | glycan array binding signal (z-score) [6]: -0.279 | glycan array binding signal (z-score) [7]: -0.245 | glycan array binding signal (z-score) [8]: 0.087 | glycan array binding signal (z-score) [9]: -0.274 | glycan array binding signal (z-score) [10]: -0.129 | glycan array binding signal (z-score) (Gal(b1-4)GlcNAc): -0.225 | glycan array binding signal (z-score) [11]: -0.192 | glycan array binding signal (z-score) [12]: 0.311 | glycan array binding signal (z-score) [13]: -0.211 | glycan array binding signal (z-score) [14]: -0.196 | glycan array binding signal (z-score) [15]: -0.24 | glycan array binding signal (z-score) [16]: -0.228 | glycan array binding signal (z-score) [17]: -0.208 | glycan array binding signal (z-score) [18]: -0.214 | glycan array binding signal (z-score) [19]: -0.201 | glycan array binding signal (z-score) [20]: -0.108 | glycan array binding signal (z-score) [21]: -0.317 | glycan array binding signal (z-score) [22]: -0.264 | glycan array binding signal (z-score) [23]: -0.088 | glycan array binding signal (z-score) [24]: 4.9 | glycan array binding signal (z-score) [25]: 3.94 | glycan array binding signal (z-score) [26]: 7.48 | glycan array binding signal (z-score) [27]: 3.33 | glycan array binding signal (z-score) [28]: 7.39 | glycan array binding signal (z-score) [29]: 4.46 | glycan array binding signal (z-score) (Man(a1-3)[Man(a1-6)]Man): 5.51 | glycan array binding signal (z-score) [30]: 4.75 | glycan array binding signal (z-score) [31]: 4.27 | glycan array binding signal (z-score) (Neu5Ac(a2-3)Gal): -0.283 | glycan array binding signal (z-score) [32]: -0.248 | glycan array binding signal (z-score) [33]: -0.29 | glycan array binding signal (z-score) [34]: -0.041 | glycan array binding signal (z-score) [35]: -0.269 | glycan array binding signal (z-score) [36]: -0.184 | glycan array binding signal (z-score) [37]: -0.009 | glycan array binding signal (z-score) [38]: -0.243
